The source of these data is PubChem BioAssay (NCI).

Among the test systems are HCT-15 colon; HT29 colon; SNB-19 CNS; U251 CNS; PC-3 prostate; SK-MEL-5 melanoma; UACC-62 melanoma; LOX IMVI melanoma; SK-MEL-28 melanoma; SK-MEL-2 melanoma; EKVX NSCLC; UO-31 renal; TK-10 renal; ACHN renal; A498 renal; CCRF-CEM leukemia; MOLT-4 leukemia; SN12C renal; CAKI-1 renal; SNB-75 CNS.
What all share (assay): NCI-60 one-dose screen, 48 h (100 = growth as untreated, 0 = no growth, -100 = all killed)
What all share (settings): 10 µM unless noted

This is part of a sample that, as a whole, favours compounds with a hit. Of some 83,000 tested, about 20% had one in any assay.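 Method: cells in 96-well plates; compound added at one concentration; 48 h incubation; percent growth measured; values under 10 scored active.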 Values without a mark were called inactive. The source made the active and inactive calls.

For `C=CCn1c(SCC(=O)Nc2ccc(C(=O)/C=C/c3cc(OC)c(OC)c(OC)c3)cc2)nnc1-c1c[nH]c2ccccc12`, the growth was -20.3% (active) with HCT-15 colon; -57.2% (active) in the assay on HT29 colon; 21.7% in the assay with SNB-19 CNS; 8.96% (active) in the assay with U251 CNS; 40.6% in the assay with PC-3 prostate; 25.2% in the assay on SK-MEL-5 melanoma. Also, the growth in the assay with UACC-62 melanoma is 36.7%; in the assay on LOX IMVI melanoma, -65.1% (active); in the assay with SK-MEL-28 melanoma it was 41.7%; in the assay with SK-MEL-2 melanoma it was 101%; in the assay with EKVX NSCLC, 73.7%; in the assay on UO-31 renal it was 43.5%. The growth was 144% in the assay on TK-10 renal; 52.2% in the assay on ACHN renal; 44% with A498 renal; 5.4% (active) in the assay with CCRF-CEM leukemia; 2.78% (active) with MOLT-4 leukemia.

With `N#Cc1cccc(CN2CCC3=C(C2)C(=O)N(Cc2ccc(Cl)cc2)C2=NCCN23)c1`, the growth was 17.3% in the assay with HCT-15 colon; 30.8% in the assay on HT29 colon; 23.7% in the assay with SNB-19 CNS; 23.3% in the assay on U251 CNS; 24.1% in the assay on PC-3 prostate; 13.1% in the assay with SK-MEL-5 melanoma. The growth with UACC-62 melanoma is 29.9%; with LOX IMVI melanoma, 47.5%; in the assay with EKVX NSCLC, 26.8%; in the assay on SN12C renal it was 23.9%; in the assay with UO-31 renal, 35.5%; in the assay with TK-10 renal, 52.3%. In addition, the growth was 33.2% in the assay on ACHN renal, 15% in the assay with A498 renal, 33.1% in the assay on CCRF-CEM leukemia and 53.2% with MOLT-4 leukemia.

Take `CCOC(=O)C(=O)CC(=O)N1C(=S)NC(=O)C1CC(C)C` (stereo unspecified): the growth is 94.8% in the assay with HCT-15 colon; 113% in the assay with HT29 colon; 99.9% with SNB-19 CNS; 105% in the assay on U251 CNS; 95.6% in the assay on SK-MEL-5 melanoma; 96.3% in the assay on UACC-62 melanoma. Also, the growth in the assay with LOX IMVI melanoma is 98%; in the assay with SK-MEL-28 melanoma, 99.6%; with SK-MEL-2 melanoma, 111%; in the assay on EKVX NSCLC, 98.2%; in the assay with SN12C renal it was 97.6%; with UO-31 renal, 84%. In addition, the growth in the assay with TK-10 renal was 106%; in the assay on ACHN renal it was 103%; with CAKI-1 renal, 102%; in the assay with A498 renal it was 98.6%; in the assay with CCRF-CEM leukemia, 100%; with MOLT-4 leukemia it was 108%.

As for `CC[C@@H](CO)Nc1ccc2ncc(C#Cc3cncc(C(=O)Nc4ccc(CN5CCN(C)CC5)c(C(F)(F)F)c4)c3)n2n1`, the growth was -33.4% (active) in the assay with HCT-15 colon; -83.5% (active) in the assay with SNB-75 CNS; -20% (active) in the assay with SNB-19 CNS; -87.8% (active) in the assay on U251 CNS; -21.1% (active) in the assay with PC-3 prostate; -96.4% (active) with SK-MEL-5 melanoma. For the same molecule, the growth in the assay with UACC-62 melanoma is -34.5% (active); in the assay with LOX IMVI melanoma, -95.3% (active); in the assay with SK-MEL-28 melanoma it was -43.4% (active); with SK-MEL-2 melanoma it was -93.2% (active); in the assay with EKVX NSCLC, -9.99% (active); with SN12C renal it was -55.4% (active). Further, the growth in the assay with UO-31 renal is -85.9% (active); in the assay with TK-10 renal, -53.5% (active); in the assay on ACHN renal, -91.4% (active); in the assay with CAKI-1 renal it was -82.8% (active); with A498 renal, -98.8% (active); in the assay on CCRF-CEM leukemia, 7.24% (active).

For the molecule `CCn1c(SCC(=O)Nc2cccc(C(=O)/C=C/c3cc(OC)c(OC)c(OC)c3)c2)nc2ccccc2c1=O`, the growth with HCT-15 colon is -13.9% (active); in the assay with HT29 colon it was 1.12% (active); in the assay on SNB-19 CNS, 39.9%; in the assay on U251 CNS it was 30.1%; with PC-3 prostate it was 46.8%; in the assay with SK-MEL-5 melanoma, 33.9%. Moreover, the growth with UACC-62 melanoma is 41.2%; with LOX IMVI melanoma, -73.6% (active); in the assay with SK-MEL-28 melanoma, 77%; in the assay with EKVX NSCLC, 68.6%; in the assay with SN12C renal it was 37.6%; in the assay with UO-31 renal, 37.5%. For the same molecule, the growth with TK-10 renal was 132%; with ACHN renal it was 41.7%; in the assay on CAKI-1 renal it was 45.4%; in the assay with A498 renal, 71.3%; in the assay on CCRF-CEM leukemia, 4.6% (active); with MOLT-4 leukemia, 22.4%.

Consider `CC(=O)C1=C(C)NC(NNC(N)=S)=NC1c1ccccc1` (stereo unspecified), for which the growth was 105% with HCT-15 colon; 109% in the assay on HT29 colon; 98.8% in the assay on SNB-19 CNS; 106% in the assay on U251 CNS; 99.9% with PC-3 prostate; 96.7% in the assay on SK-MEL-5 melanoma. Besides, the growth is 88.2% with LOX IMVI melanoma; 98.1% with SK-MEL-28 melanoma; 70.9% in the assay on EKVX NSCLC; 83.8% with SN12C renal; 59.5% in the assay on UO-31 renal; 56.8% with TK-10 renal. Further, the growth in the assay with ACHN renal was 101%; in the assay with CAKI-1 renal, 64.7%; with A498 renal, 2.72% (active); in the assay on CCRF-CEM leukemia it was 95.5%; with MOLT-4 leukemia, 114%.

Take `CC(=O)N1N=C(c2cccc(-n3cccc3)c2)CC1c1cccc(F)c1` (stereo unspecified): the growth is 92.8% in the assay on HCT-15 colon; 100% in the assay on HT29 colon; 88.5% with SNB-19 CNS; 93.4% in the assay on U251 CNS; 98.7% in the assay with SK-MEL-5 melanoma; 81% in the assay on UACC-62 melanoma. Besides, the growth was 95.5% in the assay with LOX IMVI melanoma; 103% in the assay with SK-MEL-28 melanoma; 103% in the assay with SK-MEL-2 melanoma; 95.7% with EKVX NSCLC; 97.1% in the assay on SN12C renal; 75.4% with UO-31 renal. Further, the growth in the assay on TK-10 renal was 123%; in the assay with ACHN renal, 101%; with CAKI-1 renal it was 86.5%; in the assay on A498 renal it was 101%; with CCRF-CEM leukemia, 94.4%; in the assay on MOLT-4 leukemia, 90.3%.

Turning to `O=C(Nc1ccc(Br)cc1)Nc1nc2ccc([N+](=O)[O-])cc2s1`, the growth is -11.3% (active) with HCT-15 colon; 7.76% (active) with HT29 colon; 19.1% in the assay on SNB-19 CNS; 0.478% (active) with U251 CNS; 0.887% (active) in the assay on PC-3 prostate; -82.2% (active) with SK-MEL-5 melanoma. In addition, the growth in the assay on UACC-62 melanoma was -19.6% (active); with SK-MEL-28 melanoma, 6.25% (active); in the assay on SK-MEL-2 melanoma, -22.7% (active); in the assay with EKVX NSCLC it was 9.52% (active); with UO-31 renal, 5.94% (active); in the assay with TK-10 renal, -2.48% (active). Further, the growth in the assay with ACHN renal was 3.61% (active); in the assay on CAKI-1 renal, -2.25% (active); in the assay with CCRF-CEM leukemia, 10.9%; in the assay on MOLT-4 leukemia, 3.2% (active).

Consider `CCCSc1nc(Nc2ccc(/C(C)=N\NC(N)=S)cc2)c(C#N)c(-c2ccccc2)n1`, for which the growth with HCT-15 colon was 66%; with HT29 colon, 60.3%; in the assay with SNB-19 CNS it was 83.1%; in the assay with U251 CNS, 73.1%; with PC-3 prostate, 79.9%; with SK-MEL-5 melanoma, 80.2%. The growth is 97.1% in the assay with UACC-62 melanoma; 46.1% with LOX IMVI melanoma; 87.9% in the assay with SK-MEL-2 melanoma; 74.4% with EKVX NSCLC; 77.9% with SN12C renal; 46.9% in the assay with UO-31 renal. In addition, the growth is 95% in the assay with TK-10 renal; 35.4% in the assay with ACHN renal; 48.1% with CAKI-1 renal; 102% in the assay with A498 renal; 69.3% in the assay with CCRF-CEM leukemia; 52.8% in the assay with MOLT-4 leukemia.
